Common to all, as to experiment: log2 fold change, soluble protein after heating vs DMSO (PISA); higher = thermal stabilisation; K562 lysate, 10 uM; active = over 0.2 and 3.5 SD of the protein, either way, in both replicates (recomputed)
Compound in assay [1]: CCCS(=O)(=O)Nc1ccc(F)c(C(=O)c2c[nH]c3ncc(-c4ccc(Cl)cc4)cc23)c1F [vemurafenib]
The essentials: (§1)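 Following dounce homogenisation of K562 pellets in PBS pH 7.4 with 1 mM MgCl2, crude extract at 1 mg/mL protein was incubated for 30 min with 10 μM compound. Aliquots were then heated for 3 min over 48°C-58°C and pooled, NP-40 was added to 0.5% at 4°C, and soluble protein was recovered as the supernatant at 21,000xg for 90 min. Channel-sum-equalised TMTpro 16plex LC-MS/MS quantified this protein. Each value, from duplicates, is a log-two fold change in thermal stability relative to solvent controls.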

Compound in assay [2]: CCCS(=O)(=O)Nc1ccc(F)c(C(=O)c2c[nH]c3ncc(Cl)cc23)c1F
The gist of the method: as §1

Compound in assay [3]: CCN(CCCOc1ccc2c(Nc3cc(CC(=O)Nc4cccc(F)c4)[nH]n3)ncnc2c1)CCOP(=O)(O)O [barasertib]
The gist of the method: as §1

Compound in assay [4]: CC[C@@H]1C(=O)N(C)c2cnc(Nc3ccc(C(=O)NC4CCN(C)CC4)cc3OC)nc2N1C1CCCC1
The essentials:
as §1

Compound in assay [5]: CC[C@@H]1C(=O)N(C)c2cnc(Nc3ccc(C(=O)N[C@H]4CC[C@H](N5CCN(CC6CC6)CC5)CC4)cc3OC)nc2N1C(C)C [volasertib]
The gist of the method:
as §1

Compound in assay [6]: CCn1c(C(=O)N(C2CC2)C2CC2)cc2c3c(ncn3C)c(Nc3cc(C)n(C)n3)nc21
The essentials: as §1

Compound in assay [7]: CCn1cc(-c2ccnc3[nH]c(-c4cccc(CN(C)C)c4)cc23)c(-c2ccc(NC(=O)N(C)C)cc2)n1
The gist of the method:
as §1

Compound in assay [8]: CN1CCC(CNc2ccc3ncc(-c4cccc(OC(F)(F)F)c4)n3n2)CC1
The essentials: as §1

Compound in assay [9]: CN1CCN(CCOc2cc(OC3CCOCC3)c3c(Nc4c(Cl)ccc5c4OCO5)ncnc3c2)CC1 [saracatinib]
The essentials:
as §1

Compound in assay [10]: CN1CCN(c2nc(C3=C(c4c[nH]c5ccccc45)C(=O)NC3=O)c3ccccc3n2)CC1 [sotrastaurin]
The essentials: as §1

About 8,800 targets were measured; listed, in parts, are those with a hit and a random draw of the rest. About 0.5% of all pairs of compound and target were hits. Unmarked numbers belong to inactive results.

UniProt O95819, sequence (O95819 whole entry, looked up): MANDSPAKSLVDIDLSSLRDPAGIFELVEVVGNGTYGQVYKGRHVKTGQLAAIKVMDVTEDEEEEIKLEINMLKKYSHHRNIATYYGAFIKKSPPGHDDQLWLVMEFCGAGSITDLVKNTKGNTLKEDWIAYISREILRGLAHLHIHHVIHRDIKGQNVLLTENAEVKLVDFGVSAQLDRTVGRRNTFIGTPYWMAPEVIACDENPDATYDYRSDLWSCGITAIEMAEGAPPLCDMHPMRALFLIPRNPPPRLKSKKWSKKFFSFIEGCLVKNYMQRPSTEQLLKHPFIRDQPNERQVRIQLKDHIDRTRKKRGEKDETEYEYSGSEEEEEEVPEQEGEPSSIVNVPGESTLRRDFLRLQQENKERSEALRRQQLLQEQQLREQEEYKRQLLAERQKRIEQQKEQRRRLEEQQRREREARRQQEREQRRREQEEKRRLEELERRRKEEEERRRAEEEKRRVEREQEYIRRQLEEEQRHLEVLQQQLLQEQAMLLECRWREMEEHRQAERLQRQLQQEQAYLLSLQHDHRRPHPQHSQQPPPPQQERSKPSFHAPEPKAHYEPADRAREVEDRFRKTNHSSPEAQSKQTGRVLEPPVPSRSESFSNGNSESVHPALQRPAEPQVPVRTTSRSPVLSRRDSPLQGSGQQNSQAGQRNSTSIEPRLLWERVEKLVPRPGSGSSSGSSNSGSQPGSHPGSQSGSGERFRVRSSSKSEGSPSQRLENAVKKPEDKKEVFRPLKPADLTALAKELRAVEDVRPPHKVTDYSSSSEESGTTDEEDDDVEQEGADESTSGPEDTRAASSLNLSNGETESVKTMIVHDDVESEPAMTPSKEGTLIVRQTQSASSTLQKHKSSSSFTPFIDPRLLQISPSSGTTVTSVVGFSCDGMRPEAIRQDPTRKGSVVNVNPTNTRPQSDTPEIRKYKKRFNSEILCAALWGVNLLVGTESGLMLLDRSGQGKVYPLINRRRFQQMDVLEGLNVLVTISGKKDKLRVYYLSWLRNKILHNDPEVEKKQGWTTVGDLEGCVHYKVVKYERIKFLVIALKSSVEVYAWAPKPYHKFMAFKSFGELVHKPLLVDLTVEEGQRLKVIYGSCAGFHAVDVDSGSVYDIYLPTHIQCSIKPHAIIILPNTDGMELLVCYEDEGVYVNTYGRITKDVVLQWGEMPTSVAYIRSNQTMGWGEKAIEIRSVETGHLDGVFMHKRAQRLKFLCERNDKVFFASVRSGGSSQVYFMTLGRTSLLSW
UniProt Q9Y4W2, sequence (Q9Y4W2 whole entry, looked up): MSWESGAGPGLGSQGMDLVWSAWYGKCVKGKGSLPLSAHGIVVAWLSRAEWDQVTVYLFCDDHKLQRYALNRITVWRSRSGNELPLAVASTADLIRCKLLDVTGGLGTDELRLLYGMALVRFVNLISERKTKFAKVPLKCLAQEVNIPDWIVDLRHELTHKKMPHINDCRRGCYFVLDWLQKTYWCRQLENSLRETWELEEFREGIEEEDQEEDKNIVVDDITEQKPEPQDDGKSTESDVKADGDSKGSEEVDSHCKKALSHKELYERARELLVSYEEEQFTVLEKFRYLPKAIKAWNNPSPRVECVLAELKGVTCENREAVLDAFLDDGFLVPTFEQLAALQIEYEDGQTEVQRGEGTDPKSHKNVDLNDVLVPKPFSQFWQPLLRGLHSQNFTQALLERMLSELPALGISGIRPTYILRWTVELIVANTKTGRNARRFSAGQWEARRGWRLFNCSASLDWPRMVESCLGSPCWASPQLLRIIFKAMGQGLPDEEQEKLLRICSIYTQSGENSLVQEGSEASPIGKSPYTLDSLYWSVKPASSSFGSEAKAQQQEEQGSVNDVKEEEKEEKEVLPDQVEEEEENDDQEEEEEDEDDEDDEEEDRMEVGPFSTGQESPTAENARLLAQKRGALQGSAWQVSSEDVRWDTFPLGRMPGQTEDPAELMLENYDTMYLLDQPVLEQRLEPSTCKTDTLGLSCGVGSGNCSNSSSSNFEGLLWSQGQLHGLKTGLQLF
UniProt Q9P0L2, sequence (Q9P0L2 whole entry, looked up): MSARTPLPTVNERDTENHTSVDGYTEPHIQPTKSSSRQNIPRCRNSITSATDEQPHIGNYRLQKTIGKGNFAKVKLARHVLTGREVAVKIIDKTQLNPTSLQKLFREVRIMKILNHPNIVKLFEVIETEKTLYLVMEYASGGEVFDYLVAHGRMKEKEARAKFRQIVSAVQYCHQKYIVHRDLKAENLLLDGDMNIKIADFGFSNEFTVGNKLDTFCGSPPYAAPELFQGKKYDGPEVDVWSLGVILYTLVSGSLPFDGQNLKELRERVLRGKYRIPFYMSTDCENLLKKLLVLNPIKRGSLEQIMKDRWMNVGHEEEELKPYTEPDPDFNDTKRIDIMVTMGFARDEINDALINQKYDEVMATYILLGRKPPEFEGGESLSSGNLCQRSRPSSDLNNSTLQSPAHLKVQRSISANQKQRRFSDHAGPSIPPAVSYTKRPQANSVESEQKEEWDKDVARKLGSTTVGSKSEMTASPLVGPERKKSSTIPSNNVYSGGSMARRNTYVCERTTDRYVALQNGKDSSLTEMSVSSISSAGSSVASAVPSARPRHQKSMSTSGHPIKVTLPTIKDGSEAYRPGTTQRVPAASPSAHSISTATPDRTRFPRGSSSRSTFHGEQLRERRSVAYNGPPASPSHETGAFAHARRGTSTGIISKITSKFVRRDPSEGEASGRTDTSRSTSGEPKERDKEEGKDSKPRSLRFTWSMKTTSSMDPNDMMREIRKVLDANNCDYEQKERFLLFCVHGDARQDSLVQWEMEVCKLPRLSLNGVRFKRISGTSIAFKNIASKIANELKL
UniProt Q15058, sequence (Q15058 whole entry, looked up): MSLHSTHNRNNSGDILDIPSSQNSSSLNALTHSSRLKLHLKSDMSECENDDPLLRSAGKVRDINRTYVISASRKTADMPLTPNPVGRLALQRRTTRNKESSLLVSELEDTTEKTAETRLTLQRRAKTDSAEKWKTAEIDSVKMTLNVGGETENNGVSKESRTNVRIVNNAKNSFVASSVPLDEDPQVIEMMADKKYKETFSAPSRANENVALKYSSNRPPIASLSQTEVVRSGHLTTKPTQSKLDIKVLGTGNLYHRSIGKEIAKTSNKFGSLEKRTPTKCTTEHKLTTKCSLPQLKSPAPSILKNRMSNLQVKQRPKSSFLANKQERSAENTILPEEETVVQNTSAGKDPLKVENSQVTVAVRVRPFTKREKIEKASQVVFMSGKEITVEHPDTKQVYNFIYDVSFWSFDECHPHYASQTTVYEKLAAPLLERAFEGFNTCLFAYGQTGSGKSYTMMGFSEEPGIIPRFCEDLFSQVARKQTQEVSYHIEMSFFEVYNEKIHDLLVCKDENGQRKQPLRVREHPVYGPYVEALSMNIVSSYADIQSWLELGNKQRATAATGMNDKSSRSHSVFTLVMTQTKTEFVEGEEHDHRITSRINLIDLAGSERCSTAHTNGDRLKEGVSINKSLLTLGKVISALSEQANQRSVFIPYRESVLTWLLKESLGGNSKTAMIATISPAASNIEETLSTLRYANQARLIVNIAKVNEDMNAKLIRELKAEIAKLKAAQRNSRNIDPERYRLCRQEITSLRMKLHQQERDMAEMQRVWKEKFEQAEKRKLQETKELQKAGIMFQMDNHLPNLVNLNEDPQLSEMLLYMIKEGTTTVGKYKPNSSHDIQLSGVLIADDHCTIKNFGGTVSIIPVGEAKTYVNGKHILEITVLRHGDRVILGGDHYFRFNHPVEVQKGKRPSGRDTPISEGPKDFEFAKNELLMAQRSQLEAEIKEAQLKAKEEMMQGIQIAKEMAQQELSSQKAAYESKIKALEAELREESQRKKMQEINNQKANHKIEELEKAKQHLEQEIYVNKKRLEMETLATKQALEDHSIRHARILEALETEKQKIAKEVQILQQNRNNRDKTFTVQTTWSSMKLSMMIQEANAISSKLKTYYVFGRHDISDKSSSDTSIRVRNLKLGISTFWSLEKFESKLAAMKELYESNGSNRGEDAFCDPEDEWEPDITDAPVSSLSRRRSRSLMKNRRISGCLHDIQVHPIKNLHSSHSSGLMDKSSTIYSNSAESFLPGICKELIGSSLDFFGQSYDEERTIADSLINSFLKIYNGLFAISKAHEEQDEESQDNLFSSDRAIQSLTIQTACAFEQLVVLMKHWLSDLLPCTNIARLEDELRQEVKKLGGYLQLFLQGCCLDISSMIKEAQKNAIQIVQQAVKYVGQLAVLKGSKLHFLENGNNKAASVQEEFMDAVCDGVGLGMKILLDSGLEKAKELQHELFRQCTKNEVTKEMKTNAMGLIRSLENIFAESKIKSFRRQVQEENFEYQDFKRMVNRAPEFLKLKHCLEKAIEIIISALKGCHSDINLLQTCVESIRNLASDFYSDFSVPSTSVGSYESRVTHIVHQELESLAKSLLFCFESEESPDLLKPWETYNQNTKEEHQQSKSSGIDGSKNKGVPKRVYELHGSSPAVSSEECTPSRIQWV
UniProt O14880, sequence (O14880 whole entry, looked up): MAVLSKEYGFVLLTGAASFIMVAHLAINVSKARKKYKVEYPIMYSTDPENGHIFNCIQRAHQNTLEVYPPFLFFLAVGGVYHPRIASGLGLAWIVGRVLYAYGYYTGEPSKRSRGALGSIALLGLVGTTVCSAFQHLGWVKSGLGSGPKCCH
UniProt Q68D91, sequence (Q68D91 whole entry, looked up): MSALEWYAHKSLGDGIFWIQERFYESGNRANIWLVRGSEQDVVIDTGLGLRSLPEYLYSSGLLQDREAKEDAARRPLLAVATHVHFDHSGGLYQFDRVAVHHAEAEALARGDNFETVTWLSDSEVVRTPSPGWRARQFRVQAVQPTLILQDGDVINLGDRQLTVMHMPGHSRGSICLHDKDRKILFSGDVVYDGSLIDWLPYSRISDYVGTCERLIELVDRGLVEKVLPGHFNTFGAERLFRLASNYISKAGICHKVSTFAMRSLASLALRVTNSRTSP

On to KPNA2 (UniProt P52292), for which the log2 fold change in assay [1] is 0.001; in assay [2] it was 0; in [3] it was 0.05; in assay [4] it was -0.037; in assay [5], -0.051; in [6], 0.004. Also, the log2 fold change in assay [7] is -0.033; in assay [8] it was -0.041; in [9], 0.005; in assay [10], 0.038.
As to MAP4K4 isoform 3 (UniProt O95819), the log2 fold change was -0.185 in assay [1]; -0.119 in assay [2]; -0.029 in [3]; -0.071 in [4]; 0.011 in [5]; -0.011 in [6]. Moreover, the values for the log2 fold change in assay [7], in assay [8] and in assay [9] were 0.169, -0.158 and 0.082, respectively.
LRWD1 (UniProt Q9UFC0): the log2 fold change in assay [1] is 0.009; in [2] it was -0.013; in assay [3], -0.021; in [4], -0.016; in assay [5], -0.017; in assay [6] it was 0.023. Also, the log2 fold change in assay [7] is -0.003; in assay [8], 0.036; in assay [9], 0.025; in assay [10] it was 0.03.
On to MARK1 (UniProt Q9P0L2), for which the log2 fold change in assay [1] was -0.006; in assay [2], 0.064; in assay [3], -0.038; in assay [4] it was -0.045; in [5], -0.019; in assay [6], -0.018. Besides, the log2 fold change is -0.06 in assay [7], -0.241 in assay [8], 0.021 in [9] and -0.17 in assay [10].
Regarding MPI (UniProt P34949), the log2 fold change in assay [1] was 0.013; in [2] it was 0.007; in assay [3], 0.008; in assay [4] it was 0.014; in [5], -0.02; in assay [6] it was -0.011. Moreover, the log2 fold change is 0.149 in assay [7], -0.067 in assay [8], -0.028 in assay [9] and 0.025 in assay [10].
For KIF14 (UniProt Q15058), the log2 fold change in [1] is 0.027; in [2], 0.021; in assay [3], 0.143; in [4], 0.052; in assay [5], -0.071; in assay [6], -0.005. Besides, the log2 fold change in assay [7] was -0.046; in assay [8], 0.05; in assay [9], 0.016; in assay [10] it was 0.01.
With MANEA (UniProt Q5SRI9), the log2 fold change was 0.035 in assay [1]; -0.019 in assay [2]; -0.071 in assay [3]; -0.001 in assay [4]; -0.084 in assay [5]; 0.005 in [6]. Besides, the log2 fold change was -0.627 (active) in assay [7], 0.254 in [8], -0.059 in [9] and -0.019 in assay [10].
In the case of MICU1 isoform 3 (UniProt Q9BPX6), the log2 fold change is -0.055 in assay [1]; -0.004 in assay [2]; 0.094 in assay [3]; 0.002 in assay [4]; -0.005 in assay [5]; 0.091 in assay [6]. Further, the log2 fold change in [7] was 0.234 (active); in [8] it was -0.422 (active); in assay [9] it was 0.006; in assay [10], 0.044.
As to MBLAC2 (UniProt Q68D91), the log2 fold change is -0.069 in assay [1]; -0.006 in assay [2]; 0.013 in assay [3]; -0.042 in assay [4]; 0.002 in [5]; 0.008 in assay [6]. Also, the log2 fold change was 0.036 in assay [7], 0.078 in [8], -0.042 in assay [9] and 0.016 in assay [10].
Turning to KNL1 (UniProt Q8NG31), the log2 fold change in assay [1] is -0.031; in [2], 0.064; in [3] it was 0.011; in [4], -0.015; in assay [5], -0.044; in assay [6] it was -0.012. The log2 fold change was 0.015 in [7], 0 in [8], 0.006 in [9] and 0.025 in assay [10].
With MAP4 (UniProt E7EVA0), the log2 fold change in [1] is -0.019; in [2], 0.01; in assay [3] it was 0.04; in assay [4], 0.125; in [5], -0.021; in assay [6], -0.141. For the same target, the log2 fold change is -0.024 in assay [7], 0.029 in [8], 0.024 in assay [9] and -0.008 in assay [10].
For the target LAS1L (UniProt Q9Y4W2), the log2 fold change is -0.027 in assay [1]; 0.007 in [2]; -0.003 in assay [3]; -0.051 in [4]; -0.069 in assay [5]; 0.009 in assay [6]. In addition, the log2 fold change in assay [7] was -0.055; in assay [8], 0.099; in assay [9], -0.031; in assay [10], 0.049.
Turning to MARK2 (UniProt E9PC69), the log2 fold change in assay [1] was 0.015; in assay [2] it was -0.005; in assay [3], 0.027; in assay [4], 0; in assay [5], 0.028; in [6], -0.015. In addition, the log2 fold change is -0.013 in assay [7], -0.22 in assay [8], 0.021 in [9] and -0.026 in [10].
MGST3 (UniProt O14880): the log2 fold change in assay [1] was 0.012; in [2] it was 0.01; in [3], -0.056; in assay [4], 0.078; in [5] it was 0.076; in assay [6], 0.006. In addition, the log2 fold change was 0.286 (active) in assay [7], -0.082 in assay [8], -0.017 in [9] and -0.015 in assay [10].
